PINK1 expr mod: modulators of PINK1 expression. PINK1 immunofluorescence, high-content cytometry, 24 h. Potency, µM (titrated, usually from 76.6 µM), inactives show top-dose activation (PINK1 increase), usual class: activators. actives 0.2% (n = 410,000). AID 624263; active means well fitted activation curve with a large enough effect; inconclusive means small, poorly fitted or top-dose-only effect; cell line not stated here; further: % of control where 0% means no effect; nearly all actives have a fitted effect of over 65% in size
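PINK1 protein level read as immunofluorescence by microplate cytometer in a fixed, stained stable cell line after 24 h exposure to five compound concentrations, with CCCP as control.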
KB-3-1 tox: KB-3-1 parental cell cytotoxicity. KB-3-1 viability, CellTiter-Glo ATP luminescence, 72 h. Potency, µM (series often up to 46.1 µM), actives largely listed as cytotoxic. actives 1.4% (n = 400,000). AID 1347075; further: on the % scale 0 is the no-effect control and ±100 the full control effect; nearly all actives have a fitted effect of over 60% in size
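Using CellTiter-Glo luminescence, growth of non-resistant KB-3-1 adenocarcinoma cells is assessed 72 h after pin-tool compound addition at 37 °C. Normalized responses across the concentration series yield fitted curves.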
MCF10A rereplic: induces DNA re-replication in MCF 10a normal breast cells. MCF 10A DNA re-replication, Hoechst nuclear intensity, 48 h. Potency, µM (titrated, usually from 46.1 µM), for the others: at the top dose activity, positive = re-replication, actives largely listed as activators. actives 2.9% (n = 350,000). AID 624296; further: % of control where 0% means no effect; nearly all actives have a fitted effect of over 50% in size
KB-V1 MDR tox: kills drug-selected multidrug resistant KB-V1 cells. KB-V1 MDR cells viability, CellTiter-Glo, 72 h. Potency, µM (doses to about 46.1 µM), most hits filed as cytotoxic. actives 3.4% (n = 400,000). AID 1347076; further: on the % scale 0 is the no-effect control and ±100 the full control effect; nearly all actives have a fitted effect of over 60% in size
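KB-V1 MDR subline cells in DMEM (phenol-red free, 10% FBS) exposed to compounds in qHTS concentration series for 72 h at 37 degrees C. Viability read by CellTiter-Glo luminescence; concentration-effect curves fitted after normalization and correction.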
SW480 rereplic: inducers of DNA re-replication in SW480 colon cancer cells; SW480 DNA re-replication, Hoechst DNA content imaging, 48 h; Potency, µM (titrated, usually from 46.1 µM), for the others: at the highest dose re-replication activation, usual class: activators; actives 1.8% (n = 340,000); further: % of control where 0% means no effect; nearly all actives have a fitted effect of over 55% in size
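250 cells/well; 23 nL cpd via pin tool; 48 hr, 37 C, 5% CO2; Hoechst 40 min; imager read of total nuclear intensity, ex 405/em 500-530 nm.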
12-LOX inh: blocks human arachidonate 12S-lipoxygenase | purified 12hLO, xylenol orange hydroperoxide absorbance | Potency, µM (highest dose often 108 µM), for the others: top-dose activity change, negative = inhibition, actives largely listed as inhibitors | P18054 | actives 1.1% (n = 580,000) | AID 1671190; further: on the % scale 0 is the no-effect control and ±100 the full control effect
Target sequence (P18054 whole entry, looked up): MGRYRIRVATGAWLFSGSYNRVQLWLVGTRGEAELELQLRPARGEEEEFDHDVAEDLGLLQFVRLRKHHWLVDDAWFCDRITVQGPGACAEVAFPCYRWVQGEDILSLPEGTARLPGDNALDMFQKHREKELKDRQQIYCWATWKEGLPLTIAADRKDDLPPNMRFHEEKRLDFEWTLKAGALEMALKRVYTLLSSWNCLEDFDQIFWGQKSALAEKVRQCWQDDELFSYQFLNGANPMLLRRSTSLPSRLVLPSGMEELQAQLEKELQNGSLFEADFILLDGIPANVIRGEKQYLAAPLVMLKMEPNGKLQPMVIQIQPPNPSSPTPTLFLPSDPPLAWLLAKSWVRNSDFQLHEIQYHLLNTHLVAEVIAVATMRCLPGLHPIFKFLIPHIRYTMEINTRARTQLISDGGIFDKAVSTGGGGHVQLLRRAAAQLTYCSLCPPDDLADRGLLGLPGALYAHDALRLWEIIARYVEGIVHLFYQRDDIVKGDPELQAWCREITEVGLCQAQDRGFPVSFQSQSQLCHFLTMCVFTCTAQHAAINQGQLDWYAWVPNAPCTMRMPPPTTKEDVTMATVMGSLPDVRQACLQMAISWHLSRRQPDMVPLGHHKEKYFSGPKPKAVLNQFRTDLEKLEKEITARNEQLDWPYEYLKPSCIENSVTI
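Purified human 12hLO at 150 nM in 25 mM Hepes, 0.01% Triton X-100, pH 7.0, preincubated 15 min at room temperature with compound. Reaction started with 40 uM arachidonic acid, 30 min at room temperature. Hydroperoxide measured by Fe-xylenol orange, 573/405 nm absorbance ratio.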
Active calls of the source: *; [ ] = another dose, or the depositor's remark. A selection: hits, their analogues and other compounds. The true share with any hit is near 5.8%. Unless noted, the call rests on the fitted dose curve; in most records, active means well fitted curve in the direction sought with a large enough effect; inconclusive means small, poorly fitted or top-dose-only effect, or another doubt; inactive means no such curve, though single readings can be large; an effect the other way counts as inactive or inconclusive. Potency means the concentration at half of the fitted maximal effect.

CCCNC(=O)c1ccc2c(c1)N=C(CCC)c1ccccc1S2 was read as PINK1 expr mod 1.0%, KB-3-1 tox 0.731µM*, KB-V1 MDR tox inactive and 12-LOX inh -19.7%.
`O=C1N/C(=N/S(=O)(=O)c2ccccc2)S/C1=C/c1cccnc1` gave PINK1 expr mod 8.1%, KB-3-1 tox inactive, MCF10A rereplic inconclusive, KB-V1 MDR tox inconclusive, SW480 rereplic 2.0% and 12-LOX inh inconclusive.
`COc1ccc2[nH]c(C)c(CCNC(=S)Nc3ccccc3OC)c2c1` gave PINK1 expr mod 3.0%, KB-3-1 tox inactive, MCF10A rereplic inconclusive, KB-V1 MDR tox inactive, SW480 rereplic inconclusive and 12-LOX inh inconclusive.
COc1ccc2cc(-c3ccn[nH]3)ccc2c1 was read as PINK1 expr mod -1.4%, KB-3-1 tox 7.31µM*, MCF10A rereplic 12.7%, KB-V1 MDR tox inconclusive and SW480 rereplic 0.7%.
For O=S(=O)(c1ccc(Cl)cc1)N1CCC(O)(CN2CCN(Cc3ccccc3)CC2)CC1 the results were PINK1 expr mod 0.3%, KB-3-1 tox inactive, MCF10A rereplic 20µM*, KB-V1 MDR tox inactive, SW480 rereplic -0.4% and 12-LOX inh inconclusive.
Screening Cc1cc(/C=C2\SC(=S)N(C)C2=O)c(C)n1-c1cccc(O)c1 returned PINK1 expr mod inconclusive, KB-3-1 tox inconclusive, MCF10A rereplic 13µM*, KB-V1 MDR tox inconclusive, SW480 rereplic 17.1% and 12-LOX inh inconclusive.
Screening N/C(=N\S(=O)(=O)c1cc(C(F)(F)F)cc(C(F)(F)F)c1)c1ccncc1 returned PINK1 expr mod 0.4%, KB-3-1 tox inactive, MCF10A rereplic 0.8%, KB-V1 MDR tox inactive, SW480 rereplic -1.4% and 12-LOX inh 3.6%.
`Nc1ccc2nc(SCC(=O)c3ccccc3)sc2c1` gave PINK1 expr mod -0.2%, KB-3-1 tox inactive, MCF10A rereplic 3.1%, KB-V1 MDR tox inactive, SW480 rereplic -13.0% and 12-LOX inh inconclusive.
Screening O=[N+]([O-])c1ccccc1N/N=C/c1ccc2c(c1)OCO2 returned PINK1 expr mod 12.1%, KB-3-1 tox inactive, MCF10A rereplic 2.6%, KB-V1 MDR tox inconclusive, SW480 rereplic 17.6% and 12-LOX inh 1.0%.
Screening COCc1cc(CN2CCN(C)CC2)c(O)c2ncccc12 returned PINK1 expr mod 17.2%, KB-3-1 tox inconclusive, MCF10A rereplic inconclusive, KB-V1 MDR tox 3.66µM*, SW480 rereplic inconclusive and 12-LOX inh -6.2%.
Screening O=C(OCCCS(=O)(=O)c1ccccc1)c1ccc(I)cc1 returned 12-LOX inh -3.5%.
CC(=NNC(=S)N1CCCCC1)c1cccc(C)n1 was read as PINK1 expr mod -0.8%, KB-3-1 tox 0.231µM*, MCF10A rereplic inconclusive, KB-V1 MDR tox inconclusive, SW480 rereplic inconclusive and 12-LOX inh -23.5%.
Screening O=C(COC(=O)/C=C/c1ccccc1)Nc1nnc(-c2ccccc2)o1 returned PINK1 expr mod -2.1%, KB-3-1 tox inactive, MCF10A rereplic inconclusive, KB-V1 MDR tox inactive, SW480 rereplic 4.6% and 12-LOX inh -12.6%.
CN(C)S(=O)(=O)N(CC(=O)N1CCC(Cc2ccccc2)CC1)c1ccccc1 was read as PINK1 expr mod 15.0%, KB-3-1 tox inactive, MCF10A rereplic -6.7%, KB-V1 MDR tox inactive, SW480 rereplic -11.8% and 12-LOX inh 1.2%.
For Cc1nc2sc(-c3ccccc3)cc2c(=O)[nH]1 the results were PINK1 expr mod 0.7%[38.3 µM], KB-3-1 tox inconclusive, MCF10A rereplic 25.9µM*, KB-V1 MDR tox 16.4µM*, SW480 rereplic inconclusive and 12-LOX inh -3.4%.
`NS(=O)(=O)c1ccc(CCC(=O)Nc2nc3c(s2)CCCC3)cc1` gave 12-LOX inh -5.9%.
For COC(=O)c1ccc(NC(=O)C(NC(=O)c2ccc(C)cc2)C(C)C)c(C)c1 (centres undefined) the results were 12-LOX inh 0.8%.
Screening S=C(NCCc1ccccc1)Nc1ccc(Cl)cc1NC(=S)NCCc1ccccc1 returned 12-LOX inh 17.8µM*.
For O=[N+]([O-])c1ccc(S(=O)(=O)N(CCCN2CCOCC2)Cc2cccs2)cc1 the results were PINK1 expr mod -0.8%, KB-3-1 tox inactive, MCF10A rereplic 5.4%, KB-V1 MDR tox inconclusive, SW480 rereplic -70.7% and 12-LOX inh inconclusive.
`COC(=O)c1c(C)oc2ccc(N(C(C)=O)S(=O)(=O)c3ccccc3)cc12` gave PINK1 expr mod 3.9%, KB-3-1 tox 23.1µM*, MCF10A rereplic 9.6%, KB-V1 MDR tox 2.31µM*, SW480 rereplic 1.4% and 12-LOX inh -9.1%.
Screening Cc1c(Cc2ccccc2)sc(/N=C/c2ccc3ccccc3c2)c1C(N)=O returned PINK1 expr mod 18.2%, KB-3-1 tox inconclusive, MCF10A rereplic 2.91µM*, KB-V1 MDR tox 0.92µM* and SW480 rereplic 1.16µM*.
`Cc1cc(S(=O)(=O)N(C)C)c(C)cc1Br` gave 12-LOX inh 13.8%.
`COc1ccc(-c2noc(CCCC(=O)NC3CCCCC3)n2)cc1OC` gave PINK1 expr mod 4.6%, KB-3-1 tox inactive, MCF10A rereplic 1.0%, KB-V1 MDR tox inconclusive, SW480 rereplic -0.4% and 12-LOX inh -3.4%.
Screening O=C1/C(=C/c2ccccc2)Oc2cc(OC(=O)N3CCOCC3)ccc21 returned PINK1 expr mod 1.6%, KB-3-1 tox inactive, MCF10A rereplic 10.1%, KB-V1 MDR tox 20.6µM*, SW480 rereplic -5.0% and 12-LOX inh -19.4%.
Screening Cc1cccc(NC(=S)N/N=C/c2c[nH]c3ccccc23)c1 returned PINK1 expr mod 0.0%, KB-3-1 tox 11.6µM*, MCF10A rereplic 1.84µM*, KB-V1 MDR tox inconclusive, SW480 rereplic 11.6µM* and 12-LOX inh inconclusive.
For COC(=O)C1(C)Cc2ccccc2C(=O)O1 (centres undefined) the results were 12-LOX inh 32.6%.
Screening COc1ccc(-c2c(C(=O)O)sc3c2NC(=O)CC32C(=O)N(C)c3ccc(C(C)C)cc32)cc1 (centres undefined) returned 12-LOX inh 31.8%.
For CCCCc1c(-c2ccccc2OC)ncn1CCc1ccccc1Cl the results were PINK1 expr mod inconclusive, KB-3-1 tox inconclusive, KB-V1 MDR tox 18.4µM* and 12-LOX inh -66.2%.

Screens: PubChem BioAssay, National Center for Advancing Translational Sciences (NCATS)
